According to PubChem BioAssay (EPA / NIEHS):
Active and inactive are the calls of the source. The calls were made as follows: active = hit-call score of the fitted dose curve at least 0.9, where 1 is the maximum; inactive = score below 0.9.

Columns and labels:
[1] = APR_HepG2_CellLoss_72hr: Apredica 72-hour HepG2 Assay for Cell Loss (AID 2282915); details: high-content imaging
Method in brief: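 HepG2 cells exposed 72 h to compound at 0.39–200 uM (10 concentrations, duplicate) in 0.5% DMSO. Fixed with 3.7% formaldehyde and Hoechst 33342-stained. Imaged at 20x; nuclear count gives cell number, fitted bidirectionally versus DMSO.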

[2] = APR_HepG2_P-H2AX_72hr: Apredica 72-hour HepG2 Assay for H2AX Phosphorylation (AID 2282916); details: imaging, actives raise or lower the signal;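 also: phospho-histone H2A.x immunostain intensity per cell marking DNA damage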
Method in brief: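 Phospho-histone H2A.x immunofluorescence, multiplexed with Hoechst and c-Jun, quantified by high-content imaging. Compounds applied to HepG2 for 72 h across ten concentrations (0.39–200 uM, 0.5% DMSO), in duplicate; DMSO baseline.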

[3] = APR_HepG2_MitoMembPot_72hr: Apredica 72-hour HepG2 Assay for Mitochondrial Membrane Potential (AID 2282917); details: imaging, actives raise or lower the signal
Method in brief: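 HepG2 cells dosed 72 hr with compound at 0.39–200 uM in duplicate, 0.5% v/v DMSO final. Mitochondria stained with 250 nM MitoTracker Red CMXRos for 30 min before formaldehyde fixation, imaged by high-content fluorescence; bidirectional fit versus DMSO.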

[4] = APR_HepG2_MitoticArrest_72hr: Apredica 72-hour HepG2 Assay for Mitotic Arrest (AID 2282918); details: high-content imaging, actives raise or lower the signal
Method in brief: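 HepG2 cells treated 72 h at 0.39–200 uM, 0.5% DMSO final; formaldehyde-fixed, stained with Hoechst 33342 and phospho-histone H3 antibody, imaged by high-content fluorescence; bidirectional fit versus DMSO.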

[5] = APR_HepG2_MicrotubuleCSK_72hr: Apredica 72-hour HepG2 Assay for Microtubule CSK Stabilty (AID 2282919); details: HepG2 microtubule cytoskeleton, high-content imaging, actives raise or lower the signal
Method in brief: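 HepG2, 72 hr cmpd exposure, 0.39–200 uM (10 pts, duplicate), 0.5% DMSO. 3.7% formaldehyde fix, 0.5% Triton perm, anti-alpha-tubulin/Cy5 plus Hoechst. HCS fluorescence intensity; bidirectional fit vs DMSO baseline; taxol as positive control.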

[6] = APR_HepG2_StressKinase_72hr: Apredica 72-hour HepG2 Assay for Stress Kinase (AID 2282921); details: HepG2 stress kinase (phospho-c-Jun) imaging, actives raise or lower the signal
Method in brief: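 Stress kinase signal is phospho-c-Jun immunofluorescence (1:500 primary, Cy3 secondary) in fixed, permeabilized human HepG2 cells imaged at 20x. Exposure lasted 72 hr over ten concentrations from 0.39 to 200 uM, 0.5% DMSO, in duplicate. Bidirectional fit versus DMSO.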

[7] = APR_HepG2_StressKinase_24hr: Apredica 24-hour HepG2 Assay for Stress Kinase (AID 2282922); details: HepG2 stress kinase (phospho-c-Jun) imaging, actives raise or lower the signal
Method in brief: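 Read-out: phospho-c-Jun immunofluorescence (Cy3 secondary) quantified by high-content imaging at 20x, nuclei defined by Hoechst 33342. Human HepG2 liver cells dosed 24 hr, 0.39–200 uM, DMSO 0.5% v/v; gain or loss of signal fitted relative to DMSO.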

[8] = APR_HepG2_p53Act_72hr: Apredica 72-hour HepG2 Assay for p53 Activation (AID 2282923); details: high-content imaging, actives raise or lower the signal;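 also: average cellular p53 protein immunofluorescence intensity in HepG2 cells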
Method in brief: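 After 72 h with compound (ten points, 0.39 to 200 uM, final DMSO 0.5% v/v), fixed HepG2 cells were labelled with sheep anti-p53 and Hoechst 33342 and imaged; gain or loss versus DMSO scored.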

[9] = APR_HepG2_MitoMass_72hr: Apredica 72-hour HepG2 Assay for Mitochondrial Mass (AID 2282924); details: high-content imaging, actives raise or lower the signal;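 also: MitoTracker Red CMXRos stain intensity per cell imaged as mitochondrial mass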
Method in brief: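 Read-out: MitoTracker Red fluorescence intensity from automated imaging (20x, six fields per well) in human HepG2 liver cells. Dosing ran 72 hr, 0.39–200 uM, 0.5% DMSO; bidirectional curve fitting versus DMSO baseline.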

[10] = APR_HepG2_NuclearSize_72hr: Apredica 72-hour HepG2 Assay for Nuclear Size (AID 2282925); details: high-content imaging, actives raise or lower the signal
Method in brief: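 Read-out: nuclear diameter from Hoechst 33342 images (ArrayScan, 20x, six fields/well), via cell-cycle image analysis. HepG2 were dosed 0.39–200 uM for 72 hr in 0.5% DMSO. Bidirectional fit relative to DMSO.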

[11] = ATG_CRE_CIS: Attagene CIS-FACTORIAL HepG2 Assay for human cAMP Responsive Element (CRE) binding protein 3 (AID 2282926); details: HepG2 CRE cis-reporter, Attagene multiplexed mRNA; actives raise or lower the signal
Method in brief: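 Induced reporter mRNA from a CRE cis element, measured in HepG2 among many multiplexed units at 24 h. Detection used RT-PCR plus capillary electrophoresis of fluorescent fragments; DMSO served as negative control.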

[12] = biological target: CCAAT/enhancer-binding protein beta (Homo sapiens) (UniProt P17676); experiment: ATG_C_EBP_CIS: Attagene CIS-FACTORIAL HepG2 Assay for human CCAAT/Enhancer Binding Protein (C/EBP) beta (AID 2282927); details: HepG2 Attagene cis-factorial transcription factor reporter; actives raise or lower the signal
Method in brief: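 HepG2, transient MRTU transfection, 24 h treatment. RT-PCR plus CE fluorescence; DMSO negative control, bidirectional fit.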

[13] = ATG_CMV_CIS: Attagene CIS-FACTORIAL HepG2 Assay for human CMV (Internal Marker) (AID 2282928); details: HepG2 CMV promoter reporter, transcription factor profiling; actives raise or lower the signal;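 also: endpoint acts as a background internal control marker rather than a target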
Method in brief: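 Reporter transcripts from transfected HepG2 cells are isolated after 24 h of chemical dosing, reverse-transcribed and amplified. Fragments labeled with 6-FAM are cut with HpaI and quantified by capillary electrophoresis; DMSO defines baseline.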

[14] = ATG_DR4_LXR_CIS: Attagene CIS-FACTORIAL HepG2 Assay for human Liver X Receptor (LXR), DR4 submotif (AID 2282929); details: HepG2 Attagene DR4 cis-reporter, mRNA transcription; actives raise or lower the signal
Method in brief: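 Total RNA from 24 h-treated, MRTU-transfected HepG2 cells underwent reverse transcription, PCR, fluorescent primer extension and restriction digestion before capillary electrophoresis. Both increases and decreases in reporter signal were fitted against DMSO.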

[15] = biological target: Aryl hydrocarbon receptor (Homo sapiens) (UniProt P35869); experiment: ATG_Ahr_CIS: Attagene CIS-FACTORIAL HepG2 Assay for human Aryl Hydrocarbon Receptor (Ahr) (AID 2282930); details: HepG2 AhR cis-factorial reporter transcription; actives raise or lower the signal
Method in brief: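 Endogenous factor activity is tracked through cis-promoter reporter units transfected into HepG2 cells. Transcript levels at 24 h are read by fluorescent RT-PCR and capillary electrophoresis, with activity in either direction scored relative to DMSO.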

[16] = ATG_AP_1_CIS: Attagene CIS-FACTORIAL HepG2 Assay for human Activator Protein 1 (AP-1) (AID 2282931); details: HepG2 Attagene cis-factorial AP-1 reporter mRNA; actives raise or lower the signal
Method in brief: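 HepG2, transient cis-reporter transfection; 24 h; readout RT-PCR/CE fluorescence; DMSO baseline, gain and loss fitted.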

[17] = ATG_AP_2_CIS: Attagene CIS-FACTORIAL HepG2 Assay for human Activator Protein 2 (AP-2) (AID 2282932); details: HepG2 AP-2 cis-reporter, Attagene transcription factor profiling; actives raise or lower the signal
Method in brief: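 Liver-derived HepG2 line, cis-reporter system measuring endogenous factors; 24 h dosing; reporter mRNA detected by fluorescent RT-PCR and capillary electrophoresis.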

[18] = ATG_BRE_CIS: Attagene CIS-FACTORIAL HepG2 Assay for human Bone Morphogenetic Protein (BMP) Response Element (BRE) (AID 2282933); details: HepG2 BMP response element reporter, Attagene transcription factor profiling; actives raise or lower the signal
Method in brief: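 A HepG2 multiplex reporter system measured inducible reporter mRNA 24 h post-dosing. Detection: RT-PCR, 6-FAM primer extension, HpaI digestion, capillary electrophoresis. Activity fitted bidirectionally relative to DMSO.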

[19] = biological target: Retinoic acid receptor alpha (Homo sapiens) (UniProt P10276); experiment: ATG_DR5_RAR_CIS: Attagene CIS-FACTORIAL HepG2 Assay for human Retinoic Acid Receptor Alpha (RARE), DR5 submotif (AID 2282934); details: HepG2 Attagene cis-factorial RARE DR5 reporter, mRNA; actives raise or lower the signal
Method in brief: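 After 24 h of chemical exposure, transiently transfected HepG2 cells were lysed for total RNA; the DR5-regulated reporter transcript was quantified via RT-PCR and capillary electrophoresis, with activity fitted bidirectionally against DMSO.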

Measured: AC50

Sequence of Aryl hydrocarbon receptor (Homo sapiens) (P35869 whole entry, looked up): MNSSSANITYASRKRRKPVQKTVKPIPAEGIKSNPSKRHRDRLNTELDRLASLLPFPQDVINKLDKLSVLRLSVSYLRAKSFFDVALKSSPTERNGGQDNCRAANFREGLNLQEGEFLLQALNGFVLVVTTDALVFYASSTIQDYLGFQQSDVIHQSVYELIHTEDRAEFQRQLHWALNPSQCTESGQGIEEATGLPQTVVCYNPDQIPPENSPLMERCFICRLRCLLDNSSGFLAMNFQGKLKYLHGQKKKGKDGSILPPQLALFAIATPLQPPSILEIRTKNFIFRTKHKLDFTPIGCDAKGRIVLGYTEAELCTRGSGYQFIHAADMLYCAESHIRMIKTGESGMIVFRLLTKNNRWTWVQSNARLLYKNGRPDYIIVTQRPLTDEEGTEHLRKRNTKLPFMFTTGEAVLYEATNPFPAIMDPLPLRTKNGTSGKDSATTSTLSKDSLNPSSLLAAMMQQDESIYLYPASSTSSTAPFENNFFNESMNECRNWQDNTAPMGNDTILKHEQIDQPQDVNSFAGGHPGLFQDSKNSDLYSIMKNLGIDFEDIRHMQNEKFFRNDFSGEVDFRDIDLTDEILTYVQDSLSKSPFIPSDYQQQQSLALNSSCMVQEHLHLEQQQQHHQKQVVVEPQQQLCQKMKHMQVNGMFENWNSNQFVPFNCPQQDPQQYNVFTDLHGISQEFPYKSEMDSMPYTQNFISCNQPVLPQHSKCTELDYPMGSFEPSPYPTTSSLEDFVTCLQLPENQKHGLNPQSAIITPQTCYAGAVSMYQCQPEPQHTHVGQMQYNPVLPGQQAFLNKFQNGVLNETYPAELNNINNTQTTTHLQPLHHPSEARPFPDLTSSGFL
Sequence of Retinoic acid receptor alpha (Homo sapiens) (P10276 whole entry, looked up): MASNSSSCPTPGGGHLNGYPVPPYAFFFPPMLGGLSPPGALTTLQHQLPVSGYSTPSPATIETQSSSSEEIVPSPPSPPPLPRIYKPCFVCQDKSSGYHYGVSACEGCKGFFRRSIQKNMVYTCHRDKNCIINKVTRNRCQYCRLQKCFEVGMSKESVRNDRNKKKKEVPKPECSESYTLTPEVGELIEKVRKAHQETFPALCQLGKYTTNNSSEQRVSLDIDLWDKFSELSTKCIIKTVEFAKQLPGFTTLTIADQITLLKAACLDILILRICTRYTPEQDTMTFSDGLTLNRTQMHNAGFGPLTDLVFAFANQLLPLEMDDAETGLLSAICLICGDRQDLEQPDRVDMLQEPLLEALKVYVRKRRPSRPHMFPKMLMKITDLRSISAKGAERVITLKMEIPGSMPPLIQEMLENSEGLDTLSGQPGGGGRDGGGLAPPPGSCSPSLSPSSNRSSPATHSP
Sequence of CCAAT/enhancer-binding protein beta (Homo sapiens) (P17676 whole entry, looked up): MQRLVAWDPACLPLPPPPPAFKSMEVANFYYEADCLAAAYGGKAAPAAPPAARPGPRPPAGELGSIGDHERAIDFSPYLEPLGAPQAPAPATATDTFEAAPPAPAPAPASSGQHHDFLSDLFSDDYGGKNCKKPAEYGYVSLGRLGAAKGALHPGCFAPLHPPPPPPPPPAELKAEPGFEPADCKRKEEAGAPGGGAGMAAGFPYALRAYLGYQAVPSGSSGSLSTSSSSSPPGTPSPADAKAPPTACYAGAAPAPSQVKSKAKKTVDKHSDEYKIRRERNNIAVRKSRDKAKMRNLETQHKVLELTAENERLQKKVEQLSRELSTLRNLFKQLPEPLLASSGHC

CC(C)NC(=O)N1CC(=O)N(c2cc(Cl)cc(Cl)c2)C1=O
active: [15] 4.87 µM
not listed: [19]
inactive: all other assays above

COC(=O)NS(=O)(=O)c1ccc(N)cc1
active: [12] 13.2 µM
not listed: [19]
inactive: all other assays above

CCNP(=S)(OC)O/C(C)=C/C(=O)OC(C)C (stereo not drawn)
active: [14] 50 µM | [15] 13.6 µM
not listed: [19]
inactive: all other assays above

CCOP(=O)(OCC)Oc1nc(Cl)c(Cl)cc1Cl
active: [13] 19.6 µM
inactive: all other assays above

Cc1cnc(C2=NC(C)(C(C)C)C(=O)N2)c(C(=O)O)c1 (stereo not drawn)
not listed: [19]
inactive: all other assays above

Cc1cc(C)nc(Nc2ccccc2)n1
active: [1] 46.3 µM | [11] 7.42 µM | [12] 6.27 µM | [16] 30.4 µM | [18] 27 µM
not listed: [19]
inactive: all other assays above

CCCC(=NOCC)C1=C(O)CC(CC(C)SCC)CC1=O (stereo not drawn)
inactive: all assays above

Clc1nc(Cl)nc(Nc2ccccc2Cl)n1
active: [11] 76.6 µM | [12] 75.5 µM | [13] 27.4 µM | [16] 50 µM
not listed: [19]
inactive: all other assays above

OC(c1ccc(Cl)cc1)(c1ccc(Cl)cc1)C(Cl)(Cl)Cl
active: [1] 32.2 µM | [5] 32.2 µM | [7] 107 µM
not listed: [15] | [19]
inactive: all other assays above

O=P(O)(O)CCCl
not listed: [19]
inactive: all other assays above

Nc1c(Cl)c(F)nc(OCC(=O)O)c1Cl
inactive: all assays above

CC(C)Oc1cccc(NC(=O)c2ccccc2C(F)(F)F)c1
active: [1] 131 µM | [5] 100 µM | [11] 13.6 µM | [12] 5.21 µM | [13] 41.8 µM | [15] 22.2 µM | [18] 9.92 µM
not listed: [19]
inactive: all other assays above
